# Inconclusive results are not listed. A number with no mark means an inactive call. The source made the active and inactive calls. Calls come from the whole dose curve; as a rule, active = well fitted inhibition curve with a large enough effect; inconclusive = small, poorly fitted or top-dose-only effect; inactive = flat fitted curve, though single readings scatter.
# Test system: CRL-7250
# Assay: Cytotoxic Profiling of Annotated Libraries Using Quantitative High-Throughput Screening (AID 1296008); note: nearly all actives have a fitted effect of over 60% in size
# Conditions: Five cell lines viability, CellTiter-Glo ATP luminescence, 48-72 h; max response: stronger effect = lower value
# Method in brief: (§1)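 Cells exposed to compounds for 48 or 72 hr at 37 degrees Celsius. Viability read as ATP-coupled luminescence with CellTiter-Glo after 10 min at room temperature.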
# % is set by controls: 0 for no effect and ±100 for the full control effect; potency is the fitted concentration of half-maximal effect.
SMILES,max response,Potency,outcome
CN1CCc2cc3c(cc2C1C1OC(=O)c2c1ccc1c2OCO1)OCO3 (stereo unspecified),-4.88%,,
C#CCO[C@H]1CN2CCC1CC2,-0.287%,,
CC1CCCC(O)CC(=O)Cc2cc(O)cc(O)c2C(=O)O1 (stereo unspecified),-9.43%,,
COc1ccsc1CNCC[C@@]1(c2ccccn2)CCOC2(CCCC2)C1,-5.82%,,
C1=C(c2cnc[nH]2)c2ccsc2CC1,4.29%,,
CC1=CC2(O)/C=C/C(C)(O)C(O)C(O)/C=C/C(=O)OC23C(=O)NC(CC(C)C)C3C1C (stereo unspecified),-1.26%,,
C/C=C1/CN2CC[C@]34C(=Nc5ccc(OC)cc53)C2C[C@@H]1C4(CO)C(=O)OC (stereo partly specified),0.729%,,
Cc1cccc(NC(=O)N[C@H]2CN(C)c3ccccc3C(c3ccccc3)=N2)c1,-1.7%,,
Oc1ccc2c3c1O[C@H]1c4[nH]c5c(N=C=S)cccc5c4C[C@@]4(O)[C@@H](C2)N(CC2CC2)CC[C@]314,1.1%,,
CO[C@@H]1[C@H](O)[C@@H](O[C@@H]2C[C@H]3CC[C@@H]4C(CC[C@]5(C)[C@@H](C6=CC(=O)OC6)CC[C@]45O)[C@@]3(C)[C@H](O)C2)O[C@H](C)[C@@H]1O (stereo partly specified),,0.112 µM (active),
C[C@@H]1CCC/C=C/[C@H]2C[C@@H](O)C[C@@H]2[C@@H](O)/C=C/C(=O)O1,,0.206 µM (active),
C[C@]12CCC(=O)C=C1CC[C@@H]1[C@@H]2[C@@H](O)C[C@]2(C)C(=O)CC[C@@H]12,,,inactive
CCC(C)(O)C1(C(=O)O)COC(=O)C1 (stereo unspecified),-3.51%,,
COC(=O)C1=COC(C)C2CN3CCC4(C(=O)Nc5ccccc54)C3CC12 (stereo unspecified),-2.61%,,
CC1(C)C(=O)N(c2ccc(C#N)c(C(F)(F)F)c2)C(=O)N1CCCCO,-11%,,
O=C1N[C@@H](Cc2ccccc2)CN2CCCC[C@@H]12,-11.6%,,
CN1C(=O)CN=C(c2ccccc2Cl)c2cc(Cl)ccc21,,,inactive

# Test system: HEK293
# Assay: as above
# Conditions: Five cell lines viability, CellTiter-Glo ATP luminescence, 48-72 h; max response: stronger effect = lower value
# Method in brief: as §1
SMILES,max response,Potency
C/C=C(/C)C1C=CC2CC(C)CC(C)C2C1/C(O)=C1\C(=O)NC(CC(C)(O)C(=O)O)C1=O (stereo unspecified),-1.39%,
CS[C@]1(CO)C(=O)N2[C@H]3C(=CC=C[C@@H]3O)C[C@@]2(SC)C(=O)N1C,-12.6%,
COc1ccc2c3c4n(c2c1)[C@@H](C=C(C)C)OOC(C)(C)C[C@@H]4N1C(=O)[C@@H]2CCCN2C(=O)[C@]1(O)[C@H]3OCC=C(C)C,-3.84%,
CC1=CC2/C=C(\C)CCCC(O)/C=C/C(=O)OC23C(=O)NC(CC(C)C)C3C1C (stereo unspecified),-0.114%,
C=CC(C)(C)c1[nH]c2c(CC=C(C)C)cc(CC=C(C)C)cc2c1C[C@@H]1NC(=O)[C@H](C)NC1=O,-8.14%,
COc1cc(O)c2c(c1)/C=C/C[C@@H](O)[C@@H](O)C(=O)CCC[C@H](C)OC2=O,0.301%,
CC(=O)O[C@H]1CC[C@H]2[C@@H]3CC[C@H]4CC(=O)C=C(C)[C@]4(C)[C@H]3CC[C@]12C,,23.1 µM (active)
COc1cc(N2CCN(C)CC2)ccc1N,-21.4%,
COCC(C(=O)OC1CC2CCC(C1)N2C)c1ccccc1 (stereo unspecified),-0.619%,
N#CC(O[C@@H]1O[C@H](CO)[C@@H](O)[C@H](O)[C@H]1O)c1ccccc1 (stereo partly specified),-8.76%,
CC[C@H]1C2CC3[C@@H]4N(C)c5ccccc5[C@]45C[C@@H]([C@H]2[C@H]5O)N3[C@H]1O,3.06%,
NC(=O)c1ncn2c1CN=C(c1ccccc1Br)c1cc(F)ccc1-2,0.36%,
Cc1c(N2C(=O)[C@@H]3[C@H](O)CCN3C2=O)ccc(C#N)c1Cl,-6.16%,
CC(=O)O[C@@H]1[C@H]2CC[C@H]3[C@@](C)(O)[C@@H]4C[C@H](O)C(C)(C)[C@@]4(O)[C@H](O)C[C@@]13C[C@@]2(C)O,2%,
CC(=O)N1N=C(c2ccc(N)cc2)c2cc3c(cc2C[C@H]1C)OCO3,-4.81%,
COC(=O)[C@]12CCCC(C)(C)C1CCc1cc(C(C)C)c(O)c(O)c12 (stereo partly specified),3.53%,
COc1ccc(CN(C(=O)[C@@H](N)Cc2c(C)cc(C(N)=O)cc2C)[C@@H](C)c2ncc(-c3ccccc3)[nH]2)cc1C(=O)O,-8.03%,
C=CC/C=C\C/C=C\CCCCCCCc1cc(O)cc(O)c1,-20.2%,
CN1C2CCC1CC(OC(=O)N1Cc3ccccc3NC1=O)C2 (stereo unspecified),0.771%,
COC(=O)CC1CC2(C(=O)c3c(O)cccc3C2(O)C(=O)OC)C(C)O1 (stereo unspecified),-1.89%,

SMILES,max response,Potency
c1cncc(OC[C@@H]2CCN2)c1,1.76%,
Cc1c(Cl)c(OCC(=O)N2CCN(C)CC2)nc2sc(C(=O)NC3CC3)c(N)c12,-7.33%,
CN1CCc2cc3c(cc2C1C1OC(=O)c2c1ccc1c2OCO1)OCO3 (stereo unspecified),1.39%,
C#CCO[C@H]1CN2CCC1CC2,-18.5%,
CC1CCCC(O)CC(=O)Cc2cc(O)cc(O)c2C(=O)O1 (stereo unspecified),4.64%,
COc1ccsc1CNCC[C@@]1(c2ccccn2)CCOC2(CCCC2)C1,-0.102%,
C1=C(c2cnc[nH]2)c2ccsc2CC1,-1.06%,
CC1=CC2(O)/C=C/C(C)(O)C(O)C(O)/C=C/C(=O)OC23C(=O)NC(CC(C)C)C3C1C (stereo unspecified),-8.27%,
C/C=C1/CN2CC[C@]34C(=Nc5ccc(OC)cc53)C2C[C@@H]1C4(CO)C(=O)OC (stereo partly specified),4.62%,
Cc1cccc(NC(=O)N[C@H]2CN(C)c3ccccc3C(c3ccccc3)=N2)c1,-2.16%,
Oc1ccc2c3c1O[C@H]1c4[nH]c5c(N=C=S)cccc5c4C[C@@]4(O)[C@@H](C2)N(CC2CC2)CC[C@]314,-0.6%,
CO[C@@H]1[C@H](O)[C@@H](O[C@@H]2C[C@H]3CC[C@@H]4C(CC[C@]5(C)[C@@H](C6=CC(=O)OC6)CC[C@]45O)[C@@]3(C)[C@H](O)C2)O[C@H](C)[C@@H]1O (stereo partly specified),,0.224 µM (active)
C[C@@H]1CCC/C=C/[C@H]2C[C@@H](O)C[C@@H]2[C@@H](O)/C=C/C(=O)O1,,0.92 µM (active)
C[C@]12CCC(=O)C=C1CC[C@@H]1[C@@H]2[C@@H](O)C[C@]2(C)C(=O)CC[C@@H]12,-2.71%,
CCC(C)(O)C1(C(=O)O)COC(=O)C1 (stereo unspecified),0.689%,
COC(=O)C1=COC(C)C2CN3CCC4(C(=O)Nc5ccccc54)C3CC12 (stereo unspecified),-24%,
CC1(C)C(=O)N(c2ccc(C#N)c(C(F)(F)F)c2)C(=O)N1CCCCO,-15.9%,
O=C1N[C@@H](Cc2ccccc2)CN2CCCC[C@@H]12,-0.0326%,
CN1C(=O)CN=C(c2ccccc2Cl)c2cc(Cl)ccc21,-5.69%,
